Data on 7 compounds can be found in ChEMBL document CHEMBL3988442, “University of Dundee, Small-Polar-MMV Screening Library” (2021).

This experiment has as its target T1, Methionyl-tRNA synthetase, putative (Leishmania donovani (strain BPK282A1)) (UniProt E9BF75).
T1 sequence (whole entry): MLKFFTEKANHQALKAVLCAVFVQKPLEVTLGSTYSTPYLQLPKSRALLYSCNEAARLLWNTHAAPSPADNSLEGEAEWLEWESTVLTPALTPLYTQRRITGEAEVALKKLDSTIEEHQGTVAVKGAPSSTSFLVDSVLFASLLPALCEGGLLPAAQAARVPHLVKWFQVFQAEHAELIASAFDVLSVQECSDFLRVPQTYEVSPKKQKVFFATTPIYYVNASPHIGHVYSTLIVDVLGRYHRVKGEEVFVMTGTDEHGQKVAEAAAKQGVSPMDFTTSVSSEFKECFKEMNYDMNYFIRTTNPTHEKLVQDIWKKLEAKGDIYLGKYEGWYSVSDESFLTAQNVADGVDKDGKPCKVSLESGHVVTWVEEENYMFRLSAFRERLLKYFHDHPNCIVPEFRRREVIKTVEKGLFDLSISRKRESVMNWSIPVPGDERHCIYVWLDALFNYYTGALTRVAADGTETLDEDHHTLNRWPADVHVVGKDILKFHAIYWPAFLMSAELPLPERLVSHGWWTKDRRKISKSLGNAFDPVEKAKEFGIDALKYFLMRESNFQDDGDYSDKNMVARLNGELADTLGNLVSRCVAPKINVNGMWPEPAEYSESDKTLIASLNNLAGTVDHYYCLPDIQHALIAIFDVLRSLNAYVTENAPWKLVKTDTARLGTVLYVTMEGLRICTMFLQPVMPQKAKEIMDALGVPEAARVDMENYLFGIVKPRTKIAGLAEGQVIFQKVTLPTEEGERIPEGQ
Briefly: Leishmania donovani Methionine tRNA synthetase (LdMetRS):v7. Dose response assay. More on the design: conc 80 nM, time 150 minutes. It counts as functional.

In turn, `Cc1nc(N2CCN(C(=O)C(C)C)CC2)c2c3c(sc2n1)CC(C)CC3` (centres undefined) returned a PXC50 (MAX_EFFECT 28.46347607) of less than 4 and a PXC50 (MAX_EFFECT 29.26208651) of less than 4.

On to `Clc1cc(CN2CCCN3CCCC3C2)c2ncccc2c1` (centres undefined), for which the PXC50 by setting is: (BOTTOM 3.20477061, HILLSLOPE 1.084567425, MAX_EFFECT 62.37623762, TOP 100.0) 4.18; (BOTTOM 6.472550683, HILLSLOPE 0.834102773, MAX_EFFECT 67.39130435, TOP 100.0) 4.08; (BOTTOM 6.940148658, HILLSLOPE 1.034617946, MAX_EFFECT 59.85663082, TOP 100.0) 4.1.

Take `COc1ccc(Cl)cc1Cl`: the PXC50 runs as follows: (MAX_EFFECT 11.87904968) less than 3; (MAX_EFFECT 16.92015209) less than 3.

Regarding `Cc1cc(C(F)(F)F)nc(N2CCN3CCCC3C2)n1` (centres undefined), the PXC50 is less than 4 (MAX_EFFECT 10.18276762) and less than 4 (MAX_EFFECT 10.96605744).

Turning to `Cc1ccc(N2CCC3(CN(CCO)CCC3(F)F)C2)nn1` (centres undefined), the PXC50 reads like this: (MAX_EFFECT 9.719626168) less than 4; (MAX_EFFECT 11.33786848) less than 4.

With `Cn1cc(C(=O)Nc2ccccc2)c2ccccc21`, under “MAX_EFFECT 6.666666667”, the PXC50 is less than 4.

Take `Cc1nc(N2C[C@@H]3CCN(C)[C@@H]3C2)c2ccsc2n1`: the PXC50 runs as follows: (MAX_EFFECT 4.081632653) less than 4; (MAX_EFFECT 6.313131313) less than 4.
